Results published in the supplement of paper PMC11732987, “Enantioselective OTUD7B fragment discovery through chemoproteomics screening and high-throughput optimisation” (Communications Chemistry, 2025).

Key:
Assay in all cases: log2 ratio of Biotin-Ahx-Ub-VS probe labelling (fragment/DMSO); higher = less target engagement (more negative = stronger competition), active = hit call of the paper (q ≤ 0.05, log2 ratio ≤ -1)
Details in all cases: compound concentration: 200 uM; treatment time: 3 h
[1] = biological target: T1, USP19 (UniProt O94966)
T1 sequence (whole entry): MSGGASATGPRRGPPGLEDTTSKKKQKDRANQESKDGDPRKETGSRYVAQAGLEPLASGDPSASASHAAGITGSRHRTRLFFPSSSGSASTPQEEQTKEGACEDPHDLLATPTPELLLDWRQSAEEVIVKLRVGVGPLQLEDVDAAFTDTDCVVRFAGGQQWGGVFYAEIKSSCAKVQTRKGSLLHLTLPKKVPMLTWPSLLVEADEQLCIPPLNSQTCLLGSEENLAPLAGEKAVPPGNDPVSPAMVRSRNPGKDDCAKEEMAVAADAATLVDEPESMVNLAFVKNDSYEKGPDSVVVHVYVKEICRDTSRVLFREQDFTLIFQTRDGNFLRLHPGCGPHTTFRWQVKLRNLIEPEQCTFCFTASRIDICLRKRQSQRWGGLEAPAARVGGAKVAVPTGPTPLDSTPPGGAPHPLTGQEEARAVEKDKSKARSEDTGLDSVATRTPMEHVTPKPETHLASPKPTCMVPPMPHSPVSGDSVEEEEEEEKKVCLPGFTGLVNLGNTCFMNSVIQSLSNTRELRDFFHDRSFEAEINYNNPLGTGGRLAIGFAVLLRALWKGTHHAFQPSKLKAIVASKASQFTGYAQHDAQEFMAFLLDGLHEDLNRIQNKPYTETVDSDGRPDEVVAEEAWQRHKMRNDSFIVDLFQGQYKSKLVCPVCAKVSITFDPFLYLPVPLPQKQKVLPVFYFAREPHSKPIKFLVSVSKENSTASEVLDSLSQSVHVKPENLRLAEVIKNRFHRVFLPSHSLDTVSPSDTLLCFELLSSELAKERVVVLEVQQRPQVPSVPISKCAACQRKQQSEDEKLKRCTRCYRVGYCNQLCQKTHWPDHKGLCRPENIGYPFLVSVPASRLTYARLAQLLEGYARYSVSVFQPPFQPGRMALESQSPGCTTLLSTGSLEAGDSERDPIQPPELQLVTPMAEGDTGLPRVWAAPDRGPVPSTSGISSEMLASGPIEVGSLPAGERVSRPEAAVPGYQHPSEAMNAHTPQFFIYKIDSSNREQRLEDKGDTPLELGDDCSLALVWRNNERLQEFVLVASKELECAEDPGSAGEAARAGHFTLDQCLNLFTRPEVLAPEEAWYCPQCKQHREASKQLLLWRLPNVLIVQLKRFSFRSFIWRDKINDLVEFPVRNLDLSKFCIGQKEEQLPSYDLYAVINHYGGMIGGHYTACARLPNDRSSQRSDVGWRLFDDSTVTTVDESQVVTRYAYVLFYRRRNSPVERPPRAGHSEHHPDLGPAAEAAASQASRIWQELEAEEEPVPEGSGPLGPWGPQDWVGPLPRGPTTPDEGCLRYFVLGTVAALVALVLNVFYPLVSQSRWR
Outline: (§1)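 HEK293T lysate in Tris/CHAPS/IGEPAL buffer with protease inhibitors (495 µg per sample) was given fragment at 200 µM or vehicle for 3 h, in triplicate. It then received Biotin-Ahx-Ub-VS at 0.5 µM final for 1 h. Labelled DUBs were NeutrAvidin-enriched, digested with LysC and trypsin, and run by diaPASEF LC-MS/MS. Values are average log2 fragment/vehicle ratios by unpaired t-test on global-median-normalised Spectronaut quantities of proteins with ≥2 unique peptides.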

[2] = biological target: T2, USP22 (UniProt Q9UPT9)
T2 sequence (whole entry): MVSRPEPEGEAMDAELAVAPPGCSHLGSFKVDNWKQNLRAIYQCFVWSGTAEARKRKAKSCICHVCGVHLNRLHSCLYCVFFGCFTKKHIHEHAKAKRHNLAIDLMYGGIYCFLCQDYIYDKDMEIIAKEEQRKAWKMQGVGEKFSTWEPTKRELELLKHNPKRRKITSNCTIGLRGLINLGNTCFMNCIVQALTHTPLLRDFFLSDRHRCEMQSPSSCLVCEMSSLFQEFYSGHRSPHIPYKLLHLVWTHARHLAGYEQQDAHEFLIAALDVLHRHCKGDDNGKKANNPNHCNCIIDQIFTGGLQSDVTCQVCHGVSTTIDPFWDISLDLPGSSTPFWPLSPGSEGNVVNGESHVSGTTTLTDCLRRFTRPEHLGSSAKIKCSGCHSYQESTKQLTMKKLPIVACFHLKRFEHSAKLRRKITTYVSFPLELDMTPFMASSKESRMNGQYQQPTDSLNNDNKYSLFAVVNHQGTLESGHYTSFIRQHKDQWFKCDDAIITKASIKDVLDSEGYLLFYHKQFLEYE
Outline: as §1

[3] = biological target: USP24 (UniProt Q9UPU5)
Chain of USP24 (Q9UPU5 whole entry): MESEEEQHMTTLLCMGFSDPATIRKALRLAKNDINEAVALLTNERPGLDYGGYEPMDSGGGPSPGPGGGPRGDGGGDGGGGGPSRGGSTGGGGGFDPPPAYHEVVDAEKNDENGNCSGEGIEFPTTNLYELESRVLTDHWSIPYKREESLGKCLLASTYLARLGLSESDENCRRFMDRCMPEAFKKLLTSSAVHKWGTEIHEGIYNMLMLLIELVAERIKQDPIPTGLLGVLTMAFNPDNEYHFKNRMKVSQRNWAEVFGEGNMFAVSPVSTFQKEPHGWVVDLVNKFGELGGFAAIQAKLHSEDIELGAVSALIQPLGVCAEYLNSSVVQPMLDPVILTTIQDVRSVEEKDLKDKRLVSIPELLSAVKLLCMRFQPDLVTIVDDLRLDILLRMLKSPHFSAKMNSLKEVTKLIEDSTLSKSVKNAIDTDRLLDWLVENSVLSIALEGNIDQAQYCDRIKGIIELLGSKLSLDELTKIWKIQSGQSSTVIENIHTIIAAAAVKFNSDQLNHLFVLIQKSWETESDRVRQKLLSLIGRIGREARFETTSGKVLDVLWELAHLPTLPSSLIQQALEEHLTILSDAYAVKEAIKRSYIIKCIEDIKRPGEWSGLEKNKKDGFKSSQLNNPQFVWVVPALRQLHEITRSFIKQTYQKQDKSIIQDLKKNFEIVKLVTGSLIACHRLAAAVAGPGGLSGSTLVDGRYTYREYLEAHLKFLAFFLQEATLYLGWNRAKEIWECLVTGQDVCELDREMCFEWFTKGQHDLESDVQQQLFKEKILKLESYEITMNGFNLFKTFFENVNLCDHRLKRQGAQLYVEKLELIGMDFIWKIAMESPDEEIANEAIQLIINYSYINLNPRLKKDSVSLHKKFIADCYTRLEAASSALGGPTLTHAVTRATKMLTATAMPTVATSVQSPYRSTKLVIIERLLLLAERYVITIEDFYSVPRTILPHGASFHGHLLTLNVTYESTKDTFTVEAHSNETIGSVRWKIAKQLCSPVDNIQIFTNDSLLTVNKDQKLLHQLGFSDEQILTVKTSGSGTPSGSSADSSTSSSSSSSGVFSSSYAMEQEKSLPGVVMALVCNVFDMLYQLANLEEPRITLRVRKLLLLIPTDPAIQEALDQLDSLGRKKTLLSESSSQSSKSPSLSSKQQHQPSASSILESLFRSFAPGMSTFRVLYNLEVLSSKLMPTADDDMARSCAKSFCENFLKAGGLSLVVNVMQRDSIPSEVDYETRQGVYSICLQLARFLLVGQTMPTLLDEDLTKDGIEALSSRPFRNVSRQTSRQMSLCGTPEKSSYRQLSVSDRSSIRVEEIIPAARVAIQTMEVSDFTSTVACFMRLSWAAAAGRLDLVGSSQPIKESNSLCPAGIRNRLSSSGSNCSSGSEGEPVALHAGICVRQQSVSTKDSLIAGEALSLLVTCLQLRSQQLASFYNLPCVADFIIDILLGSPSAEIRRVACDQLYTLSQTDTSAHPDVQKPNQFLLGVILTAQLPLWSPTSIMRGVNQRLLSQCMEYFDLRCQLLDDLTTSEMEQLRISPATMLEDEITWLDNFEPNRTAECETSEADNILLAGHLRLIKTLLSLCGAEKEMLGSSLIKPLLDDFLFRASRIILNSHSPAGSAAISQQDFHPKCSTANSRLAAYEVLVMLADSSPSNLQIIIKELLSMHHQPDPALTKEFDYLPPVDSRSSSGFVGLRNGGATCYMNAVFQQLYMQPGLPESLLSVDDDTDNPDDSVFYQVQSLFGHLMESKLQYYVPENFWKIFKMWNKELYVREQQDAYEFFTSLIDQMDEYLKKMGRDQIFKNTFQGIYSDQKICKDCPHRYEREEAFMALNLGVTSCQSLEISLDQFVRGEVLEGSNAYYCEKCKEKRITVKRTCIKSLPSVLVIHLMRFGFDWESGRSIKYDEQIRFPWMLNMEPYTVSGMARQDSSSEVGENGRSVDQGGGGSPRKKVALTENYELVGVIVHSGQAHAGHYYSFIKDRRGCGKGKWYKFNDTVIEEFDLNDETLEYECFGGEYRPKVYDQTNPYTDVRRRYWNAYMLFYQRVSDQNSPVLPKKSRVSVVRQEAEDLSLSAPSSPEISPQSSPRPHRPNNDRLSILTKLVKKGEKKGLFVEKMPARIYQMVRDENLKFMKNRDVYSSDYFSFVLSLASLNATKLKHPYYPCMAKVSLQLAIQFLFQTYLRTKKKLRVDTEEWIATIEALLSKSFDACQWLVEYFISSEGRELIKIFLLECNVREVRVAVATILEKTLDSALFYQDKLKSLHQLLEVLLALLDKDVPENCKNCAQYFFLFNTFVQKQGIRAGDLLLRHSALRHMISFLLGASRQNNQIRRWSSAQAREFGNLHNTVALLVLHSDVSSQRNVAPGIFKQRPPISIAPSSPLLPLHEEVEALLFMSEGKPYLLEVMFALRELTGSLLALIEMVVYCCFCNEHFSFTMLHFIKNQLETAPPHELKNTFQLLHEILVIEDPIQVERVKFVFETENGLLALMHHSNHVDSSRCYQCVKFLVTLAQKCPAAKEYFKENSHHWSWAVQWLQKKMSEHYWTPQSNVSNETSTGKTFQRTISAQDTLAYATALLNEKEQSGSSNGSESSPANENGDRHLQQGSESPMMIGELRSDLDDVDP
Outline: as §1

[4] = biological target: T3, USP25 (UniProt Q9UHP3)
T3 sequence (whole entry): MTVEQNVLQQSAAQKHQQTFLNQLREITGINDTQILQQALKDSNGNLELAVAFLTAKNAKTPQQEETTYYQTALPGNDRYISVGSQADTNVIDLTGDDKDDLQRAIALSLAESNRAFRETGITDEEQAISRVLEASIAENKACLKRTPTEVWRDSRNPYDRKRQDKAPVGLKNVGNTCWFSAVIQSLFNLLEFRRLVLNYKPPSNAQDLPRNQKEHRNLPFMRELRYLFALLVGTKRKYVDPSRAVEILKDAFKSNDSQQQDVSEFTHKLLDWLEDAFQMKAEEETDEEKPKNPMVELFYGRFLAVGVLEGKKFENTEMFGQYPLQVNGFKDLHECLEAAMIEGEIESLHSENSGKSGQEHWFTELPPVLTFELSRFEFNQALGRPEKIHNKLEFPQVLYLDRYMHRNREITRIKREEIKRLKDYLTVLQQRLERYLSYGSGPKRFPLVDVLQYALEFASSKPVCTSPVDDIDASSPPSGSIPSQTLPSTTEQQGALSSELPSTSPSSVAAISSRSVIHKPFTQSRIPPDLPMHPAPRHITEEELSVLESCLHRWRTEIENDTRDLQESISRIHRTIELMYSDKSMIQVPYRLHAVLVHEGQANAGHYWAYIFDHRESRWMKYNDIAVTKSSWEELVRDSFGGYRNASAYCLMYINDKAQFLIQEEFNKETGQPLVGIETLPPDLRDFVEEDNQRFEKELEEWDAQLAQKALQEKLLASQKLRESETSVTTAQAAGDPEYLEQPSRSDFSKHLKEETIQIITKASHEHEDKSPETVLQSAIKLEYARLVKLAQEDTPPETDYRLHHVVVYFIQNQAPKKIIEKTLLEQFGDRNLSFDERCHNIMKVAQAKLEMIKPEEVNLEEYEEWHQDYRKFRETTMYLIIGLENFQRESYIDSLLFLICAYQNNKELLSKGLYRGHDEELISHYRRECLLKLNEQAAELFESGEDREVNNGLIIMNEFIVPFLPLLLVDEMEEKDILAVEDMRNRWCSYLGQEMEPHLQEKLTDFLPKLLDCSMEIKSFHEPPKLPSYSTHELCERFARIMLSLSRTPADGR
Outline: as §1

[5] = biological target: T4, USP28 (UniProt Q96RU2)
T4 sequence (whole entry): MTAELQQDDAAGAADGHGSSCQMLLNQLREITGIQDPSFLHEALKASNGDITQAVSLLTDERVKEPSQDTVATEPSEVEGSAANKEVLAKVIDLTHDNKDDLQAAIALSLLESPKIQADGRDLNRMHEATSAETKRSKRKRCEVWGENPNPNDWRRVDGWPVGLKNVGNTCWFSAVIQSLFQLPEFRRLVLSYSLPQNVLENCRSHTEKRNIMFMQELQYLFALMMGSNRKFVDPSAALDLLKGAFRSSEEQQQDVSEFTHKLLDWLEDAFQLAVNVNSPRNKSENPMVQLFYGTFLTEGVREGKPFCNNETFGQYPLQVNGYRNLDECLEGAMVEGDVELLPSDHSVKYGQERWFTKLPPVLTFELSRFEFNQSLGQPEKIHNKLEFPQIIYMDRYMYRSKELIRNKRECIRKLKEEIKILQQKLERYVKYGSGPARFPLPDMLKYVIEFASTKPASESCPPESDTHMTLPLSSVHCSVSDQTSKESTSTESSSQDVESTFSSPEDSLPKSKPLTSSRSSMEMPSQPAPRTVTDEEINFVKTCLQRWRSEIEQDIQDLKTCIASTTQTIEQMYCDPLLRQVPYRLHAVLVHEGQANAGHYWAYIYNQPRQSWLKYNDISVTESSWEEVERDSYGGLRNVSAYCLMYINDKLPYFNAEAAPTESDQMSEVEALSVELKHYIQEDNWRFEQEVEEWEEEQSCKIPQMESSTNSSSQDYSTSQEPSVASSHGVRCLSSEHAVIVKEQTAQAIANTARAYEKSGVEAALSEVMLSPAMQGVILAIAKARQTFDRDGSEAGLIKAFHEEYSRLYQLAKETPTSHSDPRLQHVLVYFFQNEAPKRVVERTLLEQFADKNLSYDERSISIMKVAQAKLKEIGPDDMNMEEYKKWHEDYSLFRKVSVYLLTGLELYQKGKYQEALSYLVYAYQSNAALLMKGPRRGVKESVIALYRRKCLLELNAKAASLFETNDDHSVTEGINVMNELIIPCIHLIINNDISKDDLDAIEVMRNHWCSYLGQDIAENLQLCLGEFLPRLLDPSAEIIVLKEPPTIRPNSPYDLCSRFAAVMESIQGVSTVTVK
Outline: as §1

Measured: log2 ratio of Biotin-Ahx-Ub-VS probe labelling

O=C(CCl)Nc1cccc(NC(=O)c2ccccc2)c1
inactive: [1] 0.0261 | [2] 0.406 | [3] 0.05 | [4] -0.383 | [5] -0.173
